Screening data as filed in PubChem BioAssay.
In the library only some 1.3% were active in any assay of this set; here they are far more common.
PLAP act: activates human placental alkaline phosphatase; P05187; purified PLAP enzyme, luminescent substrate read-out; hits give high values; activation fold at 20 µM; 96,000 compounds, 1.2% hits; in the data active means activation fold above about 2
E coli WT exp: blocks growth of wild type E. coli BW25113; growth inhibition, % at 100 µM; 98,000 compounds, 0.15% hits; OD600 absorbance;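 active means growth inhibition above about 50% at one test dose, limit read from the data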;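 further: growth measured after 20 h incubation at 37 °C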
TNAP act mid DEA: human TNAP activation, intermediate phosphate acceptor; P05186; purified TNAP, CDP-star luminescence, 100 mM DEA, 30 min; hits give high values; scale: 0 levamisole-inhibited, 1 vehicle-only enzyme; activation factor at 20 µM; 64,000 tested, under 10 active; AID 813;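 active means activation factor of at least 2 at 20 µM, relative to controls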
HePTP inh: inhibitors of human HePTP phosphatase; P35236; recombinant HePTP phosphatase activity, OD absorbance; inhibition, % at 20 µM; 110,000 compounds, 0.64% hits; in the data active means inhibition above about 50%;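 further: plate controls were vehicle for no effect and reference inhibitor for full effect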
Target sequence (P35236 whole entry, looked up): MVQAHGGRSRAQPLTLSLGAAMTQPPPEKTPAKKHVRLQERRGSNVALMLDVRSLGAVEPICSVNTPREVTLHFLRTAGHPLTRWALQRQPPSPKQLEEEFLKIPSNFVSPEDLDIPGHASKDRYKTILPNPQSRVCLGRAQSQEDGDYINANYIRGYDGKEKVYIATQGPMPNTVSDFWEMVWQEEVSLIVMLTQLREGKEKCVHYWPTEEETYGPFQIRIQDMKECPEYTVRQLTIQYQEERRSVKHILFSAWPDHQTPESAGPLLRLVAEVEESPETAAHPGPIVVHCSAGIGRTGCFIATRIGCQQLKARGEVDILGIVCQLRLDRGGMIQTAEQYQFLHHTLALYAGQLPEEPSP
* marks the source's active call; other numbers are inactive results; . = no result given.

SMILES	PLAP act	E coli WT exp	TNAP act mid DEA	HePTP inh
CN1CCN(Cc2cc(COCc3ccccc3)c3cccnc3c2O)CC1	2.2*	22.0	1	10.9
O=C(c1cccs1)c1coc2ccc(O)c(CN(CCO)CCO)c12	2.4*	-6.0	.	.
COc1ccc(C(=O)NNC(=S)NC(=O)c2ccco2)cc1	1.2	80.0*	.	.
CCOc1cc(Cl)c(S(=O)(=O)NCc2ccccn2)cc1Cl	1.6	10.0	.	.
NS(=O)(=O)c1ccc(NC(=O)CSc2nnnn2-c2ccccc2)cc1	.	.	.	-4.3
CCc1nnc(NC(=O)CCC(=O)N2CCN(Cc3ccc(Cl)cc3)CC2)s1	1.4	9.0	1	8.6
C/C(=N\N=C1\NC(=O)C(CC(=O)Nc2ccc(C(=O)O)cc2)S1)c1ccc([N+](=O)[O-])cc1 (configuration not stated)	.	.	.	93.7*
Cc1ccc(O)c(Sc2cc(C)ccc2O)c1	2.5*	45.0	1.1	7.4
CCOC(=O)c1cc(OC(=O)c2ccccc2Br)n(-c2ccccc2)n1	1.4	7.0	.	.
O=C(Nc1ccccc1)NC1CCCCC1	0.8	0.0	.	88.9*
Cc1ccc(N2C(=O)NC(=O)/C(=C\c3ccc(-c4cccc([N+](=O)[O-])c4)o3)C2=O)cc1	.	.	.	1.3
CCCc1nc(SCc2ccccc2Cl)n[nH]1	2.2*	7.0	.	.
CCNc1cc(Nc2ccc(C)cc2)c2c3c(onc13)-c1ccccc1C2=O	.	.	.	11.4
Cc1ccc2c(c1)N(CC(=O)N1CCCc3ccccc31)C(=O)CO2	0.9	-1.0	0.9	6.9
CCOC(=O)c1[nH]c(=O)[nH]c1CSCCO	0.9	-5.0	0.9	-0.5
CC(=O)Oc1ccc(C(=O)O)cc1OC(C)=O	1	43.0	1	3.2
Cc1ccc(C)n1-c1cc(C(=O)O)cc(C(=O)O)c1	.	.	.	100.6*
CCOc1ccc2nc(SCC(=O)Nc3ccc4c(c3)OCCO4)[nH]c2c1	2.1*	-3.0	.	.
COC(=O)c1cc(CSc2nc3ccccc3[nH]2)oc1C	2.3*	20.0	.	.
COc1cc(/C=c2\s/c(=C(/C#N)C(=O)N3CCCC3)n(-c3ccccc3)c2=O)ccc1O	0.7	-9.0	0.8	4.0
CC(=O)c1ccc(N2CCN(C(=O)c3cc(-c4ccc5c(c4)OCO5)nc4ccccc34)CC2)cc1	1.9	-7.0	0.9	2.3
CN1C(=O)NC(c2ccc(O)cc2)C(C(=O)c2cccs2)C1(O)C(F)(F)F (configuration not stated)	1.1	80.0*	0.8	2.2
CC1Oc2ccccc2C=C1/C=C1\SC(=S)N(CCc2ccccc2)C1=O (configuration not stated)	.	.	.	3.8
CCCCOC(=O)C1C2C=CC3(CN(CCc4ccccc4)C(=O)C13)O2 (configuration not stated)	.	13.0	1	2.7
CCCCC(=O)Nc1ccc(C(=O)N2CCN(c3ccccc3OC)CC2)cc1	1.6	-1.0	1	6.9
SMILES	PLAP act	E coli WT exp	TNAP act mid DEA	HePTP inh
CCOc1ccc(/C(O)=C2/C(=O)C(=O)N(CCOCCO)C2c2cccnc2)cc1 (configuration not stated)	0.9	-1.0	0.9	-2.4
COC(=O)c1ccc(C(=O)OC)c(NC(=O)c2c(Cl)cccc2Cl)c1	.	.	.	-3.9
CCOC(=O)C1C(C)N=C2SCC(=O)N2C1c1cccc(Br)c1 (configuration not stated)	1.6	6.0	1	-4.1
CCC(=O)NC(=S)NNC(=O)c1ccc(OC)cc1	.	75.0*	.	.
C=CCN1C(=O)/C(=C\c2ccc(-c3cccc(C(=O)O)c3)o2)C(=O)NC1=S	.	.	.	95.7*
C=CCN1C(=O)/C(=C\c2ccc(-c3ccc(C(=O)O)cc3)o2)C(=O)NC1=S	.	.	.	102.3*
COC(=O)CSc1ccc(C#N)c(SCC(=O)OC)c1	1.2	2.0	.	.
O=C(NNC(=O)C1CCCCC1)c1ccccc1Cl	.	.	.	-2.8
CCOC(=O)c1cccc(C(=O)Oc2ccccc2)n1	1	-5.0	.	.
CCOC(=O)c1[nH]c(=O)[nH]c1CSc1nc(C)cc(C)n1	2.2*	-3.0	0.9	10.5
Cc1onc(-c2ccccc2Cl)c1C(=O)N1CC(C)OC(C)C1 (configuration not stated)	1.2	-2.0	0.9	-2.9
O=C(NNC(=O)c1ccc([N+](=O)[O-])o1)c1ccccc1	1.1	100.0*	.	.
CCC1CCCCN1C(=O)Cn1c(C(=O)OC)cc2sc(Cl)cc21 (configuration not stated)	0.9	-3.0	0.9	2.8
COc1c(Br)cc(/C=C2\SC(=S)NC2=O)cc1Br	.	.	.	103.2*
C=CCn1cnc2scc(-c3ccc(CC)cc3)c2c1=O	1	11.0	.	.
CN(C(=S)Nc1ccccc1)c1ccccc1	.	.	.	102.5*
O=C(CC1S/C(=N\N=C\c2ccco2)NC1=O)Nc1ccc(C(=O)O)cc1 (configuration not stated)	.	.	.	100.7*
COc1ccc(OC)c(/C=C/C(=O)Nc2cc(OC)ccc2OC)c1	.	.	.	14.2
CC(C)(C)c1ccccc1OCC(=O)Nc1ncn[nH]1	2*	-8.0	1.4	7.1
COc1ccc(/C=C2/SC(=S)NC2=O)cc1OCc1ccc(Cl)cc1	.	.	.	10.2
Cc1ccc(SC/C(O)=C(\C#N)c2nc3ccccc3n2C)cc1	0.9	0.0	0.9	4.8
CCCOc1ccc(C(=O)NNC(=S)NC(=O)c2cc(-c3ccccc3)nc3ccccc23)cc1	1.2	-14.0	.	.
O=C(Nc1ccc2c(c1)OCO2)c1ccc2nc[nH]c2c1	2*	-5.0	.	.
COc1ccc(NC(=O)C/C(C)=N/NC(=O)c2cnccn2)cc1	.	.	.	-14.0
O=C1NC(=S)S/C1=C/c1ccc(-c2ccccc2)o1	.	.	.	9.4
SMILES	PLAP act	E coli WT exp	TNAP act mid DEA	HePTP inh
Cc1cc(C)n(-c2ccc(C(=O)N3CCc4ccccc43)cc2)n1	1	3.0	0.9	-2.6
O=c1cc(-c2ccc([N+](=O)[O-])cc2)nc2cc(-c3ccc(F)cc3)[nH]n12	.	.	.	12.3
O=C1NC(c2ccccc2)C(C(=O)c2cccs2)C(O)(C(F)(F)F)N1 (configuration not stated)	1.1	-1.0	0.9	7.9
COc1ccc(-c2nnn(CC(=O)N(C3CCCC3)C(C)C(=O)NC3CCCC3)n2)cc1OC (configuration not stated)	1.7	8.0	0.9	-1.5
CCOC(=O)c1ccc2c(c1)C1C=CCC1C(c1cccc([N+](=O)[O-])c1)N2 (configuration not stated)	.	.	.	-13.4
CC(C)(C)C1CCc2c(sc(NC(=O)C3CC4CCC3C4)c2C(N)=O)C1 (configuration not stated)	.	.	.	97.4*
COc1ccc(NC(=O)N2CCN(c3cccc(C(F)(F)F)c3)CC2)cc1	0.9	-4.0	0.9	3.9
CCOc1cc(/C=C2/C(=O)NN(c3ccc(I)cc3)C2=O)ccc1O	.	.	.	89.9*
C=CCN1C(=O)/C(=C\c2ccc(-c3ccc(F)cc3)o2)C(=O)NC1=S	.	.	.	62.1*
CC(C)Oc1ccccc1NC(=O)c1ccccc1SCc1ccc(F)cc1	.	.	.	91.6*
Clc1ccc(OCCn2ccnc2)c(Cl)c1	0.9	11.0	1	-0.1
CCOC(=O)c1ccc(N2C(=O)CC(N(Cc3ccc4c(c3)OCO4)C(=O)Nc3ccccc3)C2=O)cc1 (configuration not stated)	2*	4.0	.	.
CCC(C)(C)NC(=O)C(c1cccc(OC)c1)N(C(=O)c1ccn[nH]1)c1cccc(OC)c1 (configuration not stated)	2.9*	10.0	0.9	8.6
